From PubChem BioAssay AID1986 (Sanford-Burnham Center for Chemical Genomics, 2009)
Values joined by “and” are separate entries in the source; they are usually repeats but may differ in a detail not shown here. Identical values can stand only once. Out of some 290,000 compounds screened, about 890 (0.31%) were called active. Cut-off read from the data, not from the text of the source: active = inhibition mostly above about 52% (no sharp cut-off); inactive = mostly below about 76%. The list comes from a sample in which actives are over-represented; it also holds similar structures and randomly drawn compounds. Where a structure was tested more than once in an assay, its records may differ in their call.

Assay: cell-free HIV fusion peptide-binding blockers – biochemical, uHTS, fluorescence dequenching, primary screen (AID 1986)
Settings: 30 min, at 20 µM, stronger effect = higher value

SMILES	inhibition
COc1ccc(/C=C2\N=C(C)OC2=O)cc1OC	0.7% (inactive)
O=C(Nc1ccc([N+](=O)[O-])cn1)C1CC2CCC1C2 (stereo unspecified)	1.2% (inactive)
O=C(NCCCn1ccnc1)C(=O)Nc1ccccc1	0.2% (inactive)
Cc1cc(Cc2ccc(N)c(C)c2)ccc1N	-1.4% (inactive)
CCCN1C(=O)/C(=C/c2c(NCCCOCC)nc3c(C)cccn3c2=O)SC1=S	8.4% (inactive)
O=C1NN(c2cccc(Br)c2)C(=O)/C1=C/c1ccc(-c2cc([N+](=O)[O-])ccc2O)o1	56.9% (active)
CC(C)c1ccc2c(c1)c(SC(C)(C)C)c(CC(C)(C)C(=O)O)n2Cc1ccc(Cl)cc1	53.9% (active)
CN(C)S(=O)(=O)c1cccc(-n2sc3ccccc3c2=O)c1	-1.2% (inactive)
O=C(/C=C/c1ccccc1)Nc1ccc(Cl)cn1	1% (inactive)
CCCN1CC=C2C(C#N)=C(N)C(C#N)(C#N)C(c3cccc(OC)c3OC)C2C1 (stereo unspecified)	67.5% (active)
O=C1/C(=C/c2cccc(Br)c2)SC(=S)N1/N=C/c1cc([N+](=O)[O-])ccc1O	16.7% (inactive)
O=C(Cn1cnc2c(nnn2-c2ccccc2)c1=O)NCCc1ccccc1	1.1% (inactive)
COc1cccc(-c2noc(CCCC(=O)Nc3ccc(C(N)=O)cc3)n2)c1	0.5% (inactive)
Cc1cccc(NC(=O)CN2C(=O)N/C(=C\c3ccc(-c4cccc(C(=O)O)c4)o3)C2=O)c1	40.3% (inactive)
CC(C)(C)C1C/C(=C/c2ccccn2)C(=O)/C(=C/c2ccccn2)C1 (stereo unspecified)	3.1% (inactive)
COc1cccc(NC(=O)N(C2CCCCC2)C(C)c2cccs2)c1 (stereo unspecified)	-4.1% (inactive)
CCNC(=S)NS(=O)(=O)c1ccc(C)cc1	-1.7% (inactive)
CC1=N/C(=C/c2ccco2)C(=O)O1	41.7% (inactive)
Cn1c(CC(=O)Nc2ccc(Cl)cc2)nnc1SCC(=O)N1CCOCC1	-1% (inactive)
CCn1cnc2scc(-c3ccc(OC)cc3)c2c1=O	2% (inactive)
N#Cc1c(N)sc(=S)c2c1CCN(Cc1ccccc1)C2	86.2% (active)
O=C(N/N=C/c1ccncc1)c1cccs1	-1.5% (inactive)
Cc1c2cc(O)c(=O)cc-2oc2cc(O)c(O)cc12	150% (inactive) and 61.1% (active)
Cc1ccc(NS(=O)(=O)c2cc(C(=O)N3CCN(C)CC3)ccc2C)cc1	-0.2% (inactive)
Clc1ccc(Cn2c(/C=C/c3ccco3)nc3ccccc32)cc1	58.4% (active)
COc1ccc(CC(=O)Nc2c3c(nn2-c2cccc(Cl)c2)CS(=O)(=O)C3)cc1	-2% (inactive)
